Inconclusive results are not listed. Active and inactive are the calls of the source. How the source made its calls, unless noted: active means hit-call score of the fitted dose curve at least 0.9, where 1 is the maximum; inactive means score below 0.9.

Assay [1] can be described thus: CCTE_Shafer_MEA_dev_firing_rate_mean: CCTE's Neural Network Formation Assay for Mean Firing Rate, Shafer Lab (AID 2284031). The gist of the method: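 Extracellular spike frequency, AUC over DIV 5–12 recordings, in rat cortical neuron MEA cultures dosed from plating; loss direction vs DMSO.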
The nature of assay [2]: CCTE_Shafer_MEA_dev_per_burst_spike_percent: CCTE's Neural Network Formation Assay for Percent of Spikes in a Burst, Shafer Lab (AID 2284032). The gist of the method:
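Value is trapezoidal AUC over recordings on days 5, 7, 9 and 12 of the well-mean fraction of spikes falling in single-electrode bursts; rat cortical cultures exposed continuously from plating, treatment renewed DIV 5 and 9, fitted downward against DMSO.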

Assay [3] in a line: CCTE_Shafer_MEA_dev_active_electrodes_number: CCTE's Neural Network Formation Assay for Number of Active Electrodes, Shafer Lab (AID 2284040; active means hit-call score of the fitted dose curve at least 0.9, where 1 is the maximum;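 further: potency for loss of active electrodes versus DMSO so lower counts are hits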). The gist of the method: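 Developing rat cortical networks on MEAs, exposed DIV 0–12. Value is the AUC of active-electrode counts (≥5 spikes/min) from days 5, 7, 9, 12, relative to DMSO.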
The nature of assay [4]: CCTE_Shafer_MEA_dev_burst_rate: CCTE's Neural Network Formation Assay for Burst Rate, Shafer Lab (AID 2284042). The gist of the method: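 Exposure ran continuously over 12 days of network development in rat cortical cultures, with compound refreshed during full media changes on DIV 5 and 9. Single-electrode bursts per recording time, well-mean over active electrodes, trapezoidal AUC across days 5–12, fitted downward relative to DMSO.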

Assay [5] in a line: CCTE_Shafer_MEA_dev_per_burst_interspike_interval: CCTE's Neural Network Formation Assay for Burst Interspike Interval, Shafer Lab (AID 2284044). The gist of the method:
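Primary rat cortical neurons on 48-well MEA plates, exposed from day 0 through day 12, treatment renewed at DIV 5 and 9. Within-burst interspike interval recorded days 5, 7, 9, 12, well-averaged, summarised as AUC; negative fit versus DMSO.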

Assay [6] is described as follows: CCTE_Shafer_MEA_dev_burst_duration_mean: CCTE's Neural Network Formation Assay for Mean Burst Duration, Shafer Lab (AID 2284045). In short, it runs like this:
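Network-formation assay in primary rat cortical neurons; treatment spans twelve days of development. Mean burst duration per well is integrated by trapezoidal AUC and fitted in the loss-of-signal direction against DMSO baseline.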

The nature of assay [7]: CCTE_Shafer_MEA_dev_interburst_interval_mean: CCTE's Neural Network Formation Assay for Mean Interburst Interval, Shafer Lab (AID 2284046).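 Further: curve fitted for decrease in interburst interval relative to DMSO.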 In short, it runs like this: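 Primary rat cortical neurons on PEI-coated 48-well MEA plates (laminin added with cells at plating) (16 electrodes/well), exposed from plating day 0 with renewal at DIV 5 and 9. Mean inter-burst interval averaged over bursting electrodes, AUC across days 5, 7, 9, 12; DMSO baseline.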

Assay [8] in a line: CCTE_Shafer_MEA_dev_inter_network_spike_interval_mean: CCTE's Neural Network Formation Assay for Mean Inter-network Spike Interval, Shafer Lab (AID 2284047). In short, it runs like this: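 Mean time between consecutive network-spike peaks, recorded extracellularly (adaptive spike detection) on DIV 5, 7, 9 and 12, summarized as trapezoidal AUC. Rat cortical cultures on MEAs dosed continuously days 0–12, re-dosed at feeds; loss-of-signal fit relative to DMSO.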

The nature of assay [9]: CCTE_Shafer_MEA_dev_network_spike_number: CCTE's Neural Network Formation Assay for Number of Network Spikes, Shafer Lab (AID 2284048).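 Further: synchronized bursts across electrodes counted on days 5 7 9 12 and integrated as AUC.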 The gist of the method:
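Extracellular recordings from 16-electrode wells track network formation in rat cortical cultures under continuous treatment from plating. The endpoint is network spike number, expressed as AUC across DIV 5–12 relative to DMSO vehicle.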

Assay [10] is described as follows: CCTE_Shafer_MEA_dev_network_spike_peak: CCTE's Neural Network Formation Assay for Mean Number of Electrodes in Network Spike, Shafer Lab (AID 2284049).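 Further: fitted for loss of signal meaning fewer electrodes in network spikes than DMSO.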 In short, it runs like this:
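Continuous 12-day exposure of rat cortical cultures, starting at plating, on MEA plates. Endpoint: electrodes participating in network-spike peaks, AUC across DIV 5–12, DMSO as negative control.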

A short description of assay [11]: CCTE_Shafer_MEA_dev_spike_duration_mean: CCTE's Neural Network Formation Assay for Mean Spike Duration, Shafer Lab (AID 2284051).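 Further: mean network spike duration pooled as area under curve over DIV 5 to 12 recordings.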 In short, it runs like this:
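Spontaneous activity was recorded on days 5, 7, 9 and 12 from rat cortical cultures grown on microelectrode arrays and dosed continuously from day 0, with media and compound renewed after the DIV 5 and 9 recordings. Network-spike duration was collapsed by area under the curve.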

A short description of assay [12]: CCTE_Shafer_MEA_dev_network_spike_duration_std: CCTE's Neural Network Formation Assay for Standard Deviation of Network Spike Duration, Shafer Lab (AID 2284052).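 Further: hits are decreases in network spike duration SD versus DMSO vehicle.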 In short, it runs like this: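 Network spike duration variability was collapsed across recordings on days 5, 7, 9 and 12 by trapezoidal area-under-curve and fitted downward against DMSO. Cultures were rat cortical neurons on PEI-coated MEA plates, dosed continuously from plating, refed with compound DIV 5/9.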

The nature of assay [13]: CCTE_Shafer_MEA_dev_per_network_spike_spike_number_mean: CCTE's Neural Network Formation Assay for Mean Number of Spikes in a Network Spike, Shafer Lab (AID 2284053). The gist of the method:
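Mean spike count within each network spike, taken in a 0.05 s window at its peak, was recorded on days 5, 7, 9 and 12 and integrated as trapezoidal area under the curve. Rat cortical cultures on MEA plates received continuous compound from day 0, refreshed at medium changes on DIV 5 and 9.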

Assay [14] is described as follows: CCTE_Shafer_MEA_dev_per_network_spike_spike_percent: CCTE's Neural Network Formation Assay for Percent of Spikes in a Network Spike, Shafer Lab (AID 2284054). In short, it runs like this: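 Developing networks of rat cortical neurons are dosed at day 0 and recorded extracellularly four times up to day 12. The endpoint is the area under the curve of percent spikes in network spikes, fitted in the negative direction relative to DMSO.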

Assay [15] in a line: CCTE_Shafer_MEA_dev_LDH: CCTE's Lactate Dehydrogenase Assay for Cytotoxicity in the Neural Network Formation Assay, Shafer Lab (AID 2284068; active means hit-call score of the fitted dose curve at least 0.9, where 1 is the maximum;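 further: exposure for twelve days from plating with re-dosing on DIV 5 and 9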). In short, it runs like this:
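Primary rat cortical neurons were cultured on PEI-coated MEA plates and exposed from plating through day 12, with compound renewed at medium changes on DIV 5 and 9. LDH activity was read spectrophotometrically; loss of signal versus DMSO indicates reduced viability.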

The nature of assay [16]: CCTE_Shafer_MEA_dev_AB: CCTE's Alamar Blue Assay for Cytotoxicity in the Neural Network Formation Assay, Shafer Lab (AID 2284083; active means hit-call score of the fitted dose curve at least 0.9, where 1 is the maximum;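 further: resazurin reduction fluorescence as viability of cultured neurons; twelve days of exposure from plating with re-dosing on DIV 5 and 9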). The gist of the method: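 Resazurin fluorescence, relative to DMSO, gauges viability after twelve days of exposure that began at plating of rat cortical neurons (1.5 x 10^5 cells/well, 48-well MEA); treatment renewed with full medium exchange on DIV 5 and 9.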
On the technique in general: Resazurin is reduced to fluorescent resorufin, in cell work by metabolically active cells.

A short description of assay [17]: CCTE_Shafer_MEA_dev_mutual_information_norm: CCTE's Neural Network Formation Assay for Mutual Information Normalization, Shafer Lab (AID 2284091). The gist of the method: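 Exposure of primary rat cortical neurons began at plating and ran to DIV 12, with full media and treatment renewal after DIV 5 and 9 recordings. Mutual information AUC (DIV 5–12) was analysed for loss versus DMSO.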

The nature of assay [18]: CCTE_Shafer_MEA_dev_correlation_coefficient_mean: CCTE's Neural Network Formation Assay for Mean Correlation Coefficient, Shafer Lab (AID 2284093). The gist of the method:
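Primary rat cortical neurons on PEI-coated 48-well MEA plates (16 electrodes/well) were exposed from plating day 0 through DIV12, with compound renewed at DIV5 and 9. Pairwise spike correlations were averaged per well; trapezoidal AUC across DIV5, 7, 9, 12.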

Assay [19] in a line: UKN2_HCS_IMR90_neural_migration: University of Konstanz (UKN) Leist Lab Neural Crest Cell Migration Assay in human induced IMR90 Pluripotent Stem Cells (UKN2) (AID 2284204). Particulars: actives raise or lower the signal. The gist of the method: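 Using a 96-well stopper format with PLO/laminin/fibronectin coating, neural crest cells from iPSC migrate in cytokine-supplemented N2-S medium; after 24 h, chemicals are applied for a further 24 h, then cells are imaged after dye staining.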

Assay [20] in a line: IUF_NPC1b_proliferation_BrdU_72hr: Leibniz Research Institute for Environmental Medicine (IUF) 72-hour Neural Progenitor Cell Bromodeoxyuridine (BrdU) Proliferation Assay (NPC1b) (AID 2284207). The gist of the method: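 Neural progenitor spheres of human fetal origin are treated for three days; BrdU added for the last 16 h is quantified by luminescence ELISA, with DMSO as baseline and EGF/FGF omission as positive control.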

A short description of assay [21]: IUF_NPC1a_proliferation_area_72hr: Leibniz Research Institute for Environmental Medicine (IUF) 72-hour Neural Progenitor Cell Proliferation Area Assay (NPC1a) (AID 2284208). The gist of the method:
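Single 0.25–0.35 mm human fetal neural progenitor spheres in proliferation medium with EGF and FGF, exposed 72 h from plating without renewal at 37C, pH 7.2-7.6. Sphere area growth measured by automated phase-contrast imaging, relative to DMSO.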

Assay [22] is described as follows: CCTE_Mundy_HCI_Cortical_Synap_Neur_Matur_NeuriteSpotCountPerNeuriteLength: CCTE's Synaptogenesis and Neurite Maturation Assay in rat cortical cells for Neurite Spot Count per Neurite Length, Mundy Lab (AID 2284210). In short, it runs like this: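 Neurite-associated synapse density (synaptophysin puncta per unit neurite length) is measured by fluorescence high-content imaging in rat cortical cultures treated from DIV 7 and fixed at DIV 12, with DMSO as negative control.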

Regarding `CCOP(=O)(OCC)SCSC(C)(C)C`, the outcome in assay [1], in assay [2], in assay [4], in [5], in [6] and in [7] was inactive. The molecule was classed as inactive in assay [8], in assay [9], in [11], in [12], in assay [13] and in [14]. The outcome in assay [17], in [18], in [19], in assay [20], in assay [21] and in assay [22] was inactive. In addition, the half-maximal activity concentration (AC50) is 16.2 µM (active) in assay [3], 49.5 µM (active) in assay [10], 49.5 µM (active) in assay [15] and 90.6 µM (active) in [16].

In general, AC50 refers to the midpoint of the concentration-response curve, whichever way the signal moves.

The record behind these values is PubChem BioAssay (EPA / NIEHS).
